Source: PubChem BioAssay (NCI)
The panel holds about 83,000 compounds, 20% with a hit somewhere; the sample as a whole holds those more often.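 Growth was measured after 48 h exposure to one concentration of compound in 96-well plates. Values under 10 count as active.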 Calls of active or inactive are those of the source.

Tests used:
Test in all cases: NCI-60 one-dose screen, 48 h (100 = growth as untreated, 0 = no growth, -100 = all killed)
Conditions in all cases: 10 µM
RXF 393 renal = system: RXF 393 renal
HCT-15 colon = system: HCT-15 colon
SK-MEL-5 melanoma = system: SK-MEL-5 melanoma
UACC-62 melanoma = system: UACC-62 melanoma
LOX IMVI melanoma = system: LOX IMVI melanoma
CCRF-CEM leukemia = system: CCRF-CEM leukemia
OVCAR-4 ovarian = system: OVCAR-4 ovarian
MCF7 breast = system: MCF7 breast
HCT-116 colon = system: HCT-116 colon
HCC-2998 colon = system: HCC-2998 colon
KM12 colon = system: KM12 colon
UO-31 renal = system: UO-31 renal
ACHN renal = system: ACHN renal
M14 melanoma = system: M14 melanoma
U251 CNS = system: U251 CNS
T-47D breast = system: T-47D breast
SNB-75 CNS = system: SNB-75 CNS

| SMILES | growth (RXF 393 renal) | growth (HCT-15 colon) | growth (SK-MEL-5 melanoma) | growth (UACC-62 melanoma) | growth (LOX IMVI melanoma) | growth (CCRF-CEM leukemia) | growth (OVCAR-4 ovarian) | growth (MCF7 breast) | growth (HCT-116 colon) | growth (HCC-2998 colon) | growth (KM12 colon) | growth (UO-31 renal) | growth (ACHN renal) | growth (M14 melanoma) | growth (U251 CNS) | growth (T-47D breast) | growth (SNB-75 CNS) |
| --- | --- | --- | --- | --- | --- | --- | --- | --- | --- | --- | --- | --- | --- | --- | --- | --- | --- |
| C#C[C@]1(O)CC[C@H]2[C@@H]3CC=C4c5sc(Nc6ccc(C(F)(F)F)cn6)nc5CC[C@]4(C)[C@H]3CC[C@@]21C | -37.9% (active) | -34.8% (active) | -97.1% (active) | -45.9% (active) | -98.5% (active) | 6.72% (active) | 20% (inactive) | -28.7% (active) | -66.9% (active) | 4.01% (active) | -16.5% (active) |  |  |  |  |  |  |
| Cc1cc(N=C2NC(=O)/C(=C/c3cc(C(C)(C)C)c(O)c(C(C)(C)C)c3)S2)n[nH]1 | -38.6% (active) | 6.98% (active) | -72.8% (active) |  |  | 13% (inactive) | -42.7% (active) | 4.33% (active) | 3.45% (active) | 22.5% (inactive) | 17.1% (inactive) | 16.7% (inactive) | 14% (inactive) |  |  |  |  |
| Nc1nnc(-c2c[nH]c3ncc(Br)cc23)c(-c2c[nH]c3ccc(Br)cc23)n1 | -14.7% (active) | 31.7% (inactive) | 9.81% (active) | 24.4% (inactive) | 37.6% (inactive) | 5.14% (active) | 47.7% (inactive) | 15.7% (inactive) | 22.1% (inactive) | 75.7% (inactive) | 37.5% (inactive) | 32.6% (inactive) | 37.3% (inactive) | 34.5% (inactive) | 38.3% (inactive) |  |  |
| COc1cc(Nc2nc(O)c(/C=C3\C=Nc4ccccc43)s2)cc(OC)c1OC | -69.2% (active) |  | -34.7% (active) |  |  | 14.9% (inactive) | -63.9% (active) | -23.7% (active) | -59.2% (active) | -48.2% (active) | -72.4% (active) | -48.9% (active) | -2.09% (active) | -18.7% (active) |  | 2.48% (active) |  |
| Cc1cc(N=C2NC(=O)S/C2=C\c2ccc(F)cc2)n[nH]1 | -37.4% (active) |  | 16.5% (inactive) |  | -59.8% (active) | 9.4% (active) | 22.7% (inactive) | 7.74% (active) | -51.5% (active) | 22.4% (inactive) | 28.2% (inactive) |  | 27.4% (inactive) | -30.7% (active) | 5.06% (active) | 18.1% (inactive) |  |
| COc1ccc(C2c3sc4ccc(C)cc4c3Oc3nc(N)nc(N)c32)cc1 (configuration not stated) | 64.8% (inactive) | 59.9% (inactive) | 92.9% (inactive) |  | 80.8% (inactive) | 82.8% (inactive) | 85.8% (inactive) | 53.8% (inactive) | 86.9% (inactive) | 94% (inactive) | 70.9% (inactive) |  |  | 74.8% (inactive) | 83.1% (inactive) |  |  |
| O=C(c1ccccc1)c1ccc2nc(-c3ccccc3Br)[nH]c2c1 | -90.4% (active) | -37.7% (active) | -97.6% (active) | -47.5% (active) |  | -9.65% (active) | -54.8% (active) | -6.39% (active) | -38.8% (active) | -96.3% (active) | -44.2% (active) | -99.1% (active) |  |  |  | -59.3% (active) | -41.9% (active) |
| Cn1cc(-c2nnc(N)nc2-c2c[nH]c3ccc(F)cc23)c2cc(Br)cnc21 | 38.7% (inactive) |  | 81.9% (inactive) | 50.8% (inactive) | 47% (inactive) | 35.4% (inactive) | 59.6% (inactive) | 27.7% (inactive) | 59.2% (inactive) | 72.8% (inactive) | 61.5% (inactive) |  |  | 77.4% (inactive) |  |  | 59.1% (inactive) |
| O=C(CN1CCN(c2ncnc3c2cnn3-c2ccccc2)CC1)Nc1ccc(Cl)cc1 | 74.4% (inactive) | 45% (inactive) | 0.35% (active) |  |  | 51.9% (inactive) | 44.5% (inactive) | 27.6% (inactive) | 51.8% (inactive) | 55.8% (inactive) | 53.1% (inactive) |  |  | 59.4% (inactive) | 66.7% (inactive) |  | 69.7% (inactive) |
| COc1ccc(Cn2cc(C#N)c(N)c2C(C)=O)c(OC)c1 | 107% (inactive) | 102% (inactive) | 99.1% (inactive) |  |  | 105% (inactive) | 110% (inactive) | 101% (inactive) | 99.2% (inactive) | 106% (inactive) | 106% (inactive) | 96.4% (inactive) | 101% (inactive) | 99.8% (inactive) |  | 106% (inactive) |  |
| Cn1cc(-c2cc3nc(-c4c[nH]c5ccccc45)cc(N)n3n2)c2cc(Cl)ccc21 | -82.7% (active) |  | -99% (active) | -85.8% (active) | -91.6% (active) | -12.6% (active) | -73.8% (active) | -85.9% (active) | -84.6% (active) | -84.1% (active) | -82.2% (active) |  |  | -89.3% (active) | -91.8% (active) | -85.5% (active) |  |
